Laboratory results published in PubChem BioAssay (NCI).
Compounds without any hit were thinned out: in the full panel of roughly 79,000, 15% have a hit. Active and inactive are the calls of the source. Rule as the data show it: active = growth inhibition above about 70%; inactive = the rest.

What was measured:
[1] = NCI Yeast Anticancer Drug Screen. Data for the rad50 strain (AID 155);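 also: 0% = growth of vehicle-only cultures of the same strain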; conditions: S. cerevisiae rad50 strain growth inhibition; at 50.0 µM; hits give high values
Summary of the method: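 Readout: growth inhibition relative to vehicle-treated cultures. Compound exposure was carried out in a genetically defined yeast strain deficient in DNA damage repair.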

[2] = NCI Yeast Anticancer Drug Screen. Data for the mec2-1 strain (AID 157); conditions: S. cerevisiae mec2-1 strain, at 50.0 µM, hits give high values
Summary of the method: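 mec2-1 yeast strain, carrying an alteration in DNA damage repair or cell cycle control, was exposed to compounds; growth inhibition was measured relative to vehicle-treated controls.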

[3] = NCI Yeast Anticancer Drug Screen. Data for the sgs1 mgt1 strain (AID 161);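 also: 0% = growth of cultures given vehicle only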; conditions: S. cerevisiae sgs1 mgt1 strain, at 50.0 µM, hits give high values
Summary of the method: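 Yeast cells carrying a defined DNA-repair defect were exposed to test compounds. Growth inhibition was measured relative to vehicle-treated controls.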

[4] = NCI Yeast Anticancer Drug Screen. Data for the cln2 rad14 strain (AID 165);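 also: 0% = growth equal to vehicle treated cultures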; conditions: S. cerevisiae cln2 rad14 strain, at 50.0 µM, hits give high values
Summary of the method: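 Yeast carrying cln2 and rad14 alterations (cell cycle control and DNA damage repair) were exposed to compounds. Growth inhibition was measured against vehicle-treated controls.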

[5] = NCI Yeast Anticancer Drug Screen. Data for the bub3 strain (AID 167); conditions: S. cerevisiae bub3 mutant strain, at 50.0 µM, hits give high values
Summary of the method: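 Readout: yeast growth inhibition, expressed relative to vehicle-only wells. The test organism is a mutant strain from a panel with lesions in DNA repair or checkpoint genes.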

[6] = NCI Yeast Anticancer Drug Screen. Data for the mlh1 rad18 strain (AID 175); conditions: S. cerevisiae mlh1 rad18 strain growth inhibition; at 50.0 µM; hits give high values
Summary of the method: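 Growth inhibition of the yeast strain was measured after compound exposure and expressed relative to vehicle-treated controls. The strain carries defined defects in DNA damage repair.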

Measured: growth inhibition

N#Cc1cccc(C2SCc3nc4ccccc4n32)c1 (stereo unspecified)
inactive: [1] -1.1% | [2] -8.9% | [3] 25.9% | [4] 23.1% | [5] 4.8% | [6] 18.1%

N#CC(C(=O)CCCC(=O)Nc1ccc(Cl)cc1Cl)c1ccccc1 (stereo unspecified)
inactive: [1] -39% | [2] -13.6% | [3] -6.95% | [4] 13.2% | [5] -16% | [6] -28.1%

Cc1cc(=O)c2cc(N=Cc3ccc(N(C)C)cc3)ccc2o1
inactive: [1] 5.25% | [2] -10.9% | [3] -16.8% | [4] 17.1% | [5] 0.75% | [6] 16.1%

CC(C)(C)OC(=O)N/N=C\c1ccnc2ccccc12
inactive: [1] -8.1% | [2] -8.75% | [3] 3.2% | [4] -15.7% | [5] -6.5% | [6] -1.95%

CCCCc1ccc(NC(=O)c2cccnc2)cc1
inactive: [1] 3% | [2] 14.4% | [3] 36.5% | [4] 15.2% | [5] -3.4% | [6] 27.6%

O=C(O)c1ccc([N+](=O)[O-])cc1C(=O)c1cccs1
inactive: [1] 0.7% | [2] -7.75% | [3] 4.6% | [4] -2.35% | [5] 5.6% | [6] -0.05%

O=[N+]([O-])c1ccc(C=Nc2ccc3c(c2)Cc2ccccc2-3)cc1
inactive: [1] -7.7% | [2] -16.8% | [3] 9.9% | [4] -20.1% | [5] -16.4% | [6] 1.25%

N#CCCSC(=S)C(C#N)C(=N)c1ccccc1 (stereo unspecified)
inactive: [1] 13.2% | [2] 2.25% | [3] 14.2% | [4] 1.5% | [5] -18.9% | [6] 10.3%

Cc1cc2c(=O)cc(-c3ccc(C(=O)O)cc3)oc2c(C(N)=O)c1C
inactive: [1] 4.15% | [2] 14.9% | [3] 23.6% | [4] 23.4% | [5] 11.2% | [6] 12.9%

COc1cccc(C(N)=O)c1OC
inactive: [1] 3.35% | [2] 8.05% | [3] -10.9% | [4] -22.4% | [5] 11.7% | [6] -15.2%

COc1cc([N+](=O)[O-])c2[nH]c(=O)ccc2c1
inactive: [1] -11.7% | [2] 19.7% | [3] -4.5% | [4] -7.2% | [5] -2.05% | [6] 3.45%

N/C(=N\S(=O)(=O)c1cc(C(F)(F)F)cc(C(F)(F)F)c1)c1ccncc1
inactive: [1] 4.95% | [2] 11.2% | [3] 23.9% | [4] 1.3% | [5] 19.6% | [6] 24.7%

Cc1ccnc(SCC(=O)O)n1
inactive: [1] -4.35% | [2] -1.9% | [3] 5.45% | [4] 12.9% | [5] 10.6% | [6] 4.95%

CCOC(=O)COc1ccc(Cl)cc1CCl
inactive: [1] 3.2% | [2] 6.4% | [3] -10.4% | [4] -10.9% | [5] 21.9% | [6] 1.65%

CS(=O)(=O)c1ccc(N2CCCCC2)c([N+](=O)[O-])c1
inactive: [1] 29.9% | [2] 6.05% | [3] 27.6% | [4] 16.7% | [5] 10.9% | [6] -4.9%

CCOC(=O)C(NC(=O)Cc1ccccc1)C(=O)OCC
inactive: [1] 10.8% | [2] 10.3% | [3] -0.75% | [4] 10.8% | [5] 14.9% | [6] -17.9%

C[N+](C)(C)C12CCC(CC1)C1([N+](C)(C)C)CCC2CC1
inactive: [1] 4.2% | [2] 21.4% | [3] 17.2% | [4] -10.2% | [5] 4.45% | [6] 22.1%

O=C(/C=C/C(=O)NCCc1ccccc1)NCCc1ccccc1
inactive: [1] -13.4% | [2] 0.85% | [3] 9.15% | [4] -7.45% | [5] 46.4% | [6] 17.4%

Cn1c(=O)c(Br)c(C=O)n(CCO[N+](=O)[O-])c1=O
inactive: [1] -8.25% | [2] 32% | [3] 3.85% | [4] 15.6% | [5] 38.6% | [6] -27.6%

CCOCCC(=N)OCC
inactive: [1] 11.2% | [2] -4.7% | [3] 7.9% | [4] 9.45% | [5] 4.2% | [6] 13.6%

Cc1nc(-n2nc(-c3ccccc3)cc2-c2ccccc2)sc1C(/C=C/c1ccc([N+](=O)[O-])cc1)=N/NC(N)=S
inactive: [1] 18.6% | [2] 7.15% | [3] 12.7% | [4] -18.3% | [5] 44.4% | [6] 33.7%

CC1OC(c2ccccc2)=CC(OCc2ccccc2)[C@H]1OCc1ccccc1 (stereo partly specified)
inactive: [1] -18.9% | [2] -23.6% | [3] -19% | [4] -50.8% | [5] -33% | [6] 2.95%

CS(=O)(=O)CC(O)(c1ccccc1)c1ccccc1
inactive: [1] -21.4% | [2] -2.4% | [3] 9.5% | [4] -13.3% | [5] 1.55% | [6] 28.1%

COc1cc(Nc2nc3ccccc3nc2C(=O)O)cc(OC)c1OC
inactive: [1] -26.2% | [2] -9.45% | [3] -16.1% | [4] 2.5% | [5] 16.9% | [6] -45.4%

CC(NC(=O)OC(C)(C)C)C(=O)NC(Cc1ccccc1)C(=O)NCC(=O)ON=C1CCCC1 (stereo unspecified)
inactive: [1] 37.1% | [2] 4.1% | [3] 32.6% | [4] 7.3% | [5] 1.9% | [6] 23.6%

COc1cc2[nH]c3c(c2cc1OC)CCN[C@@]31CC[C@@]2(CC3c4c(cc(OC)c(O)c42)CCN3C)C[C@@H]1OC (stereo partly specified)
inactive: [1] -14.8% | [2] -23.9% | [3] -37.5% | [4] 1% | [5] -35% | [6] -9.7%

N#Cc1c2c(c(N3CCCCC3)n3c1nc1ccccc13)CCC2
inactive: [1] 19.4% | [2] 13.9% | [3] 26.8% | [4] 8% | [5] 19.9% | [6] 19.9%

Cc1ccc2cc(N)ccc2c1
inactive: [1] -2.9% | [2] 8.05% | [3] 2.9% | [4] -9.85% | [5] 20.1% | [6] 23.1%

CC(=O)Nc1ccc2c(c1)C(=O)c1ccc(S(C)(=O)=O)cc1-2
inactive: [1] 14.8% | [2] -1.15% | [3] -0.95% | [4] 3.5% | [5] -0.85% | [6] -3.35%

COc1cc(C(C)S(=O)(=O)O)ccc1O (stereo unspecified)
inactive: [1] -19.6% | [2] 1.7% | [3] 8.45% | [4] -12.6% | [5] 4.9% | [6] -5.55%

O=C(Nc1ccccc1)SC1CCCCC1
inactive: [1] -4.6% | [2] 4.95% | [3] -8.7% | [4] -21.1% | [5] 3.8% | [6] -1.9%

Cc1nc2cc(Nc3ccccc3C(=O)O)ccc2s1
inactive: [1] -43.3% | [2] -36.6% | [3] -50.6% | [4] -0.7% | [5] -22.2% | [6] -25.9%

COC(=O)c1nc2n[nH]c(N)c2c2c1CCCCCCCCCC2
inactive: [1] 7.35% | [2] 15.6% | [3] -5.65% | [4] -13.6% | [5] 1.4% | [6] 12.1%

CCCCCC1CCC(OC(=O)NC)CC1 (stereo unspecified)
inactive: [1] 2% | [2] 9.85% | [3] -0.6% | [4] -19.9% | [5] 25.4% | [6] -6.95%

CCc1cc2c(c3c1CCCC3)CC1(Cc3ccc(C(=O)OC)cc3C1)C2 (stereo unspecified)
inactive: [1] 3.65% | [2] -11.7% | [3] -16.4% | [4] 10.3% | [5] 3.15% | [6] -12.4%

CC1(C(=O)O)CCCC2(C)C3=CC(=O)CCC3=CCC12 (stereo unspecified)
inactive: [1] -3.7% | [2] 18.1% | [3] 8.7% | [4] 2.95% | [5] 24.7% | [6] 4.5%

CCOC(=O)Cc1ccc(-c2csc(Nc3ccc(Cl)cc3)n2)cc1
inactive: [1] 49.9% | [2] 22.4% | [3] 35% | [4] 24.2% | [5] 24.8% | [6] 48.9%

CC(C)(C)c1cc(-c2c3nc(c(-c4cc(C(C)(C)C)cc(C(C)(C)C)c4)c4ccc([nH]4)c(-c4cc(C(C)(C)C)cc(C(C)(C)C)c4)c4nc(c(-c5cc(C(C)(C)C)cc(C(C)(C)C)c5)c5ccc2[nH]5)C=C4)C=C3)cc(C(C)(C)C)c1
inactive: [1] 19.8% | [2] 15.4% | [3] 24.2% | [4] 23.3% | [5] 2.6% | [6] 31.2%

Cc1ccccc1NC(=O)Nc1ccc(Nc2ccccc2)cc1
inactive: [1] -6.5% | [2] 32.2% | [3] 9.95% | [4] -11.6% | [5] 5.95% | [6] 25.5%

CC(=O)Nc1ccc(F)c(N)c1
inactive: [1] -3.2% | [2] -13.2% | [3] 8.7% | [4] -11.9% | [5] -9.1% | [6] 15.1%

Nc1nc(N)c(-c2ccc(Cl)cc2)c(CNc2cccc([N+](=O)[O-])c2)n1
active: [1] 90.9% | [2] 91.3% | [3] 97.7% | [4] 95% | [5] 98.1% | [6] 99.2%
